# Measured values: ChEMBL document CHEMBL3988442, “University of Dundee, Small-Polar-MMV Screening Library” (2021)
# Hit rate of the full screen: of about 48,000 compounds, about 13,000 (27%) showed an effect of 50% or more. The list shows a part of the results.
# Test system: Wolbachia pipientis
# Assay: Anti-Wolbachia Cell-Based Screen
# Assay type: functional
# Design: scale not given: in the data most compounds retested in dose-response had high values
# Conditions: 5 µM
row,Compound,Percent Effect
1,O=C(CCc1cccs1)NCC1CCCN1c1cccnn1 (centres undefined),-0.2437%
2,O=C(O)C(F)(F)F.O=C(c1ccnnc1)N1CCN2C[C@H](Oc3cccc(F)c3)C[C@H]2C1,-26.48%
3,Cc1csc(N2CCCN(C(=O)c3nccnc3N)CC2)n1,0.5076%
4,Cn1nc(C(=O)NC2CCCCC2)cc1NC(=O)C1CC1,0.3949%
5,O=C(N1CCCO1)[C@@]12CCO[C@@H]1CCN(Cc1cccs1)C2.O=C(O)C(F)(F)F,96.37%
6,CC(C)NC(=O)[C@@H]1CN(Cc2ccc3c(c2)OCO3)C[C@H]2OCC[C@H]21.O=C(O)C(F)(F)F,-18.01%
7,Cc1cccnc1CN1CCN(C(=O)CCn2ccccc2=O)CC1,-35.18%
8,CCC[C@H]1CN(CCS(C)(=O)=O)C[C@@H]1NC(=O)c1cc(CC)on1,21.57%
9,CC(C)CS(=O)(=O)N1C[C@H]2C[C@H](C(=O)N3CCN(C)CC3)[C@@H](C1)O2.O=C(O)C(F)(F)F,100.5%
10,Cc1cc(C)c(C#N)c(NCCSc2nncn2C)n1,98.82%
11,Cn1cc(Cl)c(C(=O)N2CCCN(C3Cc4ccccc4C3)CC2)n1,3%
12,CN(C)C(=O)CN1C[C@@H]2CC[C@H](C1)N(Cc1cc(F)ccc1F)C2,15.49%
13,CC(Cn1cccn1)NC(=O)NCCN1CCc2ccccc2C1 (centres undefined),1.571%
14,CSCC(=O)N1CCC(c2nccn2Cc2cscn2)CC1,-14.72%
15,CN(C)C(=O)c1nc(CN2CC(c3ccccc3)CC2=O)no1 (centres undefined),7.307%
16,CCOc1ccc(C(=O)N2CCCC(c3nccn3C)C2)cc1OCC (centres undefined),100.4%
17,Cc1[nH]c2ccccc2c1CCNC(=O)N1CCC2(C1)OCCO2,5.663%
18,Cn1ccc(C(=O)N2CCC(Cc3cccc4ncccc34)CC2)n1,112%
19,COCCN(C)Cc1cc(Cl)ccc1OCC(O)CN1CCCCCC1 (centres undefined),95.86%
20,COc1ccccc1C(NC(=O)NC1CC1)c1noc(C)n1 (centres undefined),-18.96%
21,CCOCC(=O)Nc1ccc(-n2ccc(C(N)=O)n2)cc1,5.23%
22,COc1ncccc1C(=O)Nc1ccccc1-c1ccc(=O)n(C)n1,-13.19%
23,CCc1ncnc(N2CCOCC2C(N)=O)c1F (centres undefined),114.1%
24,COc1cccc(COCC(=O)NC(C(N)=O)c2ccccc2)c1 (centres undefined),-6.273%
25,Fc1cnc(NCC2Cn3nnc(-c4ccccc4)c3CO2)nc1 (centres undefined),-26.66%
26,Cc1ccc(CN2CC3(CCN(C(=O)C4CC4)CC3)CC2C(=O)O)o1 (centres undefined),-15.03%

row,Compound,Percent Effect
1,COc1ccc(-n2cnc(Cl)c2CO)cc1,99.78%
2,COc1cccc2c1N(Cc1nc3c(cnn3C)c(=O)[nH]1)CCC2,-0.8657%
3,CCCOC1CCCN(C(=O)c2csc(S(N)(=O)=O)c2)C1 (centres undefined),6.923%
4,CC(C)CN1C(=O)C2(CCN(Cc3cccs3)C2)c2ccccc21.O=C(O)C(F)(F)F (centres undefined),129.4%
5,CC(NC(=O)c1cccs1)C(=O)NCc1ccccc1CN1CCCC1 (centres undefined),1.8%
6,CCOC(=O)c1nnc2ccccc2c1N1CCN(C(C)C)CC1,-0.1532%
7,O=C(c1ccc2c(c1)[nH]c(=O)n2C1CCCC1)N1CCSCC1,1.159%
8,CC(=O)N1CCC(c2nccnc2Nc2cnccn2)CC1,118.2%
9,COc1ccc(F)c(CN2CCCC(O)(CNCc3ccoc3)C2=O)c1 (centres undefined),4.177%
10,O=C(O)C(F)(F)F.O=C(c1ccc2ccccc2n1)N1CCC2(CCN2c2ncccn2)C1 (centres undefined),82.49%
11,O=C(C(NCc1cccc(F)c1F)c1ccccc1)N1CCOCC1 (centres undefined),-0.9973%
12,Cn1cccc1C(=O)N1CCN(CC2CC2)c2ncccc2C1,-25.73%
13,CCOCCn1nc(C)cc1C(=O)N1CC(C)(C)[C@@](C)(O)C1,-27.83%
14,CCC[C@H]1CN(CCS(C)(=O)=O)C[C@@H]1NC(=O)c1ccccn1,20.97%
15,Cc1ccc(C#N)c(N2CCC3(CCC(=O)N(CC(N)=O)C3)CC2)n1,-13.92%
16,CC(C)(C)OC(=O)N1CCC[C@H](NCC2CCOCC2)C1,-10.59%
17,O=C(c1ccccn1)C1CCCN(c2nccc(CCC(F)(F)F)n2)C1 (centres undefined),2e-14%
18,CN(C)c1ccnc(-c2ccnc3c2ccn3C)n1,-3.285%
19,COCc1noc(C2(c3ccc(F)cc3)CCOCC2)n1,-32.93%
20,COCC1CN(S(=O)(=O)c2cccc(F)c2)Cc2nccn2C1 (centres undefined),114.5%
21,COCCN1CCN(CCS(=O)(=O)c2cccc(OC)c2)CC1,2.005%
22,CC(=O)N1C[C@H](NS(=O)(=O)N2CCCC2)[C@@H](c2ccc(C)o2)C1,-3.445%
23,CC1(C(=O)N2CCOCC2)CN(Cc2c[nH]cn2)CCO1 (centres undefined),123.4%
24,Cn1cc(-c2ncc3c(c2C(=O)O)CCN(Cc2ccco2)C3)cn1.O=C(O)C(F)(F)F,100.1%
25,CN([C@@H]1CC[C@@H](N2CCOCC2)[C@@H]1O)S(=O)(=O)c1ccccc1,122.9%
26,O=C(NCCNCc1cccc2c1OCCCO2)C1CCCC1,-19.03%

row,Compound,Percent Effect
1,Cc1nnc([C@]23COC[C@H]2CN(S(=O)(=O)c2cccnc2)C3)o1.O=C(O)C(F)(F)F,103.4%
2,Cc1cc(CNCC2(O)CCOCC2)ccc1F,-13.16%
3,Cc1ccc(CN2CCCC23Cc2ccccc2CNC3=O)cc1 (centres undefined),128.7%
4,COCCN1CCN(Cc2nc3c(s2)CCCC3)[C@H]2CS(=O)(=O)C[C@H]21,-3.056%
5,CCCc1nnc(N2CCC(N3CCCCCC3)CC2)o1,12.1%
6,Cc1ncc(S(C)(=O)=O)c(N2CCCCCC2)n1,3.738%
7,Fc1ccc(-c2cc(NCCC3CCOC3)n3nccc3n2)cc1 (centres undefined),40.16%
8,CSC(C)(C)CNC(=O)NC1CCN(C)CC1,-3.442%
9,Cc1cc(Nc2cnccn2)nc(C2CCCN(CCO)C2)n1 (centres undefined),125%
10,CCN(Cc1noc(CC(C)C)n1)C[C@]1(O)CCCN2CCCC[C@@H]21,2.054%
11,COc1ccccc1-c1c[nH]c(C2CCCN2)n1.Cl.Cl (centres undefined),-20.8%
12,CC(C)OCCSCc1nnc(-c2cccc(F)c2)o1,-1.35%
13,Cc1c2ncn(CC(=O)NC(C)C)c(=O)c2nn1C,-0.5924%
14,COc1ccnc(N2CCN(C(=O)Cc3ccc(C)s3)CC2)n1,0.2283%
15,CNc1cc(C)nc(N2CCC3(CC2)[C@H](O)C[C@@H]3O)n1,-5.411%
16,Cn1ccc(CN2CCC(CN3CCOCC3)CC2)cc1=O,93.59%
17,CCN1CC(C(=O)NCCOc2ccc3c(c2)OCO3)CC1=O (centres undefined),101.2%
18,CC(C)CCNC(=O)c1ccc(Cl)c(NS(C)(=O)=O)c1,2.284%
19,COc1cc(NCCNC(=O)c2cscc2C)cc(OC)c1,-3.159%
20,CC(=O)NC[C@@H]1C=C(C)[C@H](CC(=O)NCCN(C)C)C[C@H]1C(C)C,6.725%
21,CC(C)=CCN1CCOC(Cn2cccn2)C1 (centres undefined),136%
22,COCc1nc(C(=O)N2CCCC(n3ccnc3C(C)C)C2)cs1 (centres undefined),114%
23,COCCn1cnnc1Cn1ccnc1-c1ccccc1C,-14.43%
24,CCNc1ncc(C(=O)NC(CCN(C)C)c2ccccc2)cn1 (centres undefined),13.66%
25,CC1(C)CN(S(=O)(=O)N2CCOCC2)CC1c1ccccc1 (centres undefined),-33.51%
26,Cc1nnc(N2CCOC(Cn3cccn3)C2)c(C#N)c1C (centres undefined),-2.698%

row,Compound,Percent Effect
1,Cc1cc(CN2CCN(c3ccc4nncn4n3)C(C)C2)no1 (centres undefined),0.8559%
2,Cc1cnc(NC(=O)N2CCCC2)s1,11.08%
3,Nc1cc(-c2cccs2)nn(CC(=O)N2CCc3ccccc32)c1=O,164.1%
4,Cc1ccc(CN(Cc2ccccn2)C(=O)C2CCCCCN2C)s1 (centres undefined),-49.91%
5,Cc1ccc(C(=O)N2CC[C@@]3(O)CCN(C(=O)N(C)C)C[C@H]3C2)cc1Cl,-5.057%
6,CN1CCCC1CNC(=O)CCCOc1ccc(F)cc1 (centres undefined),-3.981%
7,Cc1cc(C(=O)N2CCCCC2C)ccc1NCCCO (centres undefined),3.863%
8,Cc1ccc(OC2(C(=O)O)CCN(C/C=C/c3ccco3)CC2)cc1,-1.713%
9,Cc1ccc(CN2CCOCS2(=O)=O)cc1F,130.8%
10,CCOC(=O)C1(Cc2cccc(Cl)c2)CCCN(Cc2ncc[nH]2)C1 (centres undefined),-2.445%
11,Cc1nc(COCc2cnc3n2CCN(C)C3C)cs1.O=C(O)C(F)(F)F (centres undefined),0.7983%
12,CCCN(Cc1ccc(OC)nc1)Cc1ccccc1OC,7.541%
13,Cc1ccccc1-c1cc(C(=O)NCCN2CCCS2(=O)=O)[nH]n1,-0.2577%
14,Cc1noc(C)c1CNC(=O)C1(NS(C)(=O)=O)CCCCC1,-47.58%
15,COCCN(C(=O)c1ccn(-c2ccc(OC)cc2)n1)C(C)C(N)=O (centres undefined),143%
16,C/C(NC(=O)c1ccco1)=C1/C(=O)C[C@@H]2[C@H]1C2(C)C,112.1%
17,C[C@H]1CN(c2ccccn2)C[C@@]12CCN(c1cccnc1)C2=O.O=C(O)C(F)(F)F.O=C(O)C(F)(F)F,96.67%
18,COc1ccc(CNC(=O)N2CCOCC2C2CC2)c(C)c1 (centres undefined),-4.702%
19,O=S1(=O)CCCN1Cc1coc(-c2cccs2)n1,4.552%
20,CCc1ccccc1C(=O)N1CCN(S(C)(=O)=O)[C@@H](C)C1,7.255%
21,O=C(c1cnccn1)N1CCC(Oc2ncccc2Cl)CC1,33.47%
22,Cc1cnn(C2CCCN(C(=O)c3ccnc(-n4ccnc4)c3)C2)c1 (centres undefined),5.29%
23,CC(O)CN1CCC(CN(C)Cc2ccc(C(N)=O)cc2)CC1 (centres undefined),3.378%
24,COc1cccc2c1ccn2CC(=O)N[C@@H](CCSC)C(=O)O,11.73%
25,O=C1CCC2(CCN(S(=O)(=O)c3ccccc3)CC2)N1CC1CC1,-5.701%
26,CCc1n[nH]c(C2CN(C(=O)c3csnn3)CCO2)n1 (centres undefined),5.505%
